# Screens: PubChem BioAssay, National Center for Advancing Translational Sciences (NCATS)
# Most compounds without a hit are left out; they make up all but 19% or so of the library.
# TDP1 cell noCPT = qHTS for Inhibitors of human tyrosyl-DNA phosphodiesterase 1 (TDP1): qHTS in cells in absence of CPT; DT40 Tdp1-/- hTDP1 cells, no CPT, ATP luminescence, 48 h; Potency, µM (doses to about 46.2 µM), for inactives: at the highest dose activity change, negative = growth inhibition, usual class: inhibitors; actives 15% (n = 420,000); AID 686978, 2013; further: potency means the concentration at half of the fitted maximal effect; nearly all actives have a fitted effect of over 55% in size
#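 Seeded 400 DT40-hTDP1 cells/well (vehicle DMSO, no 20 nM CPT); pinned compounds; ≥48 hr at 37 °C; CellTiter-Glo luminescence as viability measure.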
# TDP1 cell CPT = DT40-hTDP1 cell growth loss with CPT | actives 12% (n = 420,000) | chicken DT40 Tdp1-/-;hTDP1 cells + 20 nM CPT, ATP luminescence, 48 h | Potency, µM (doses to about 46.2 µM), for the others: at the top dose activity change, negative = growth inhibition, usual class: inhibitors | AID 686979; further: potency means the concentration at half of the fitted maximal effect; nearly all actives have a fitted effect of over 55% in size
#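 Chicken DT40 Tdp1-/- cells stably complemented with human TDP1 were seeded at 400 cells/well in medium containing 20 nM camptothecin, exposed to pin-transferred compounds, and grown at 37 °C for at least 48 hr. Viability was read as ATP luminescence.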
# HT1080 IDH1KD tx = HT-1080 IDH1 knockdown cell toxicity (counter line); AID 686971; Potency, µM (highest dose often 46.1 µM), without a hit: at the top dose activity, negative = toxicity, actives largely listed as cytotoxic; actives 2% (n = 360,000); HT-1080 IDH1 knockdown viability, ATP luminescence, 48 h;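 further: potency means the concentration at half of the fitted maximal effect; 0% = DMSO wells and -100% = cell-free medium wells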
#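 After a 2 h attachment period, IDH1KD HT-1080 cells took pin-transferred compound for 48 h at 37 °C; ATP-based luminescence after 10 min room-temperature reagent incubation reported viability.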
# HT1080-NT tox = kills 2HG-producing HT-1080-NT fibrosarcoma cells. HT-1080-NT fibrosarcoma viability, CellTiter-Glo ATP luminescence, 48 h. Potency, µM (highest dose often 46.1 µM), without a hit: top-dose activity, negative = less viability, actives largely listed as cytotoxic. actives 1.6% (n = 360,000). AID 686970;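 further: NT is the 2HG producing partner of a matched IDH1 knockdown line; potency means the concentration at half of the fitted maximal effect; 0% = DMSO-treated cells and -100% = media-only wells without cells; nearly all actives have a fitted effect of over 55% in size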
#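 Read-out is CellTiter-Glo luminescence after 10 minutes at room temperature, following 48 hours' compound treatment of HT-1080-NT cells (750 cells/well, RPMI, 5% FBS, 37 degrees C).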
# IL-1B inflam inh = blocks inflammasome-driven IL-1 beta release. AID 743279. THP-1 LPS/ATP IL-1B secretion, AlphaLISA, 16 h; active compounds read low. activity change, % at 57.5 µM. actives 4.7% (n = 360,000); in the data active means activity change below about -50%; inconclusive means mostly about -30% to -49%
#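 THP-1 cells pretreated 1 hr with compounds (up to 57.5 uM final), then stimulated with LPS (250 ng/mL final) plus ATP (1.25 mM final); secreted IL-1B measured by AlphaLISA after 16 hr, decreased signal indicating inhibition.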
# An asterisk follows results filed as active; ? = inconclusive; / = no result shown; ! = repeats disagree. Unless noted, the call rests on the fitted dose curve; in most records, active means well fitted curve in the direction sought with a large enough effect; inconclusive means small, poorly fitted or top-dose-only effect, or another doubt; inactive means no such curve, though single readings can be large; an effect the other way counts as inactive or inconclusive. Unless noted, on the % scale 0 is the no-effect control and ±100 the full control effect.
SMILES,TDP1 cell noCPT,TDP1 cell CPT,HT1080 IDH1KD tx,HT1080-NT tox,IL-1B inflam inh
COC(=O)C1=C(c2ccc(-c3ccccc3)c(F)c2)C[C@@H]2CC[C@H]1N2C(=O)NCc1cc(C)oc1C(F)(F)F,14.6µM*,?,-15.6%,-8.9%,-2.9
COc1cc(/C=C/c2ccc3ccccc3[n+]2C)cc(OC)c1OC,12.6µM*,?,/,/,/
Cc1n[nH]c(C)c1CCCCOc1ccc([N+](=O)[O-])cc1,?,14.6µM*,-2.4%,7.5%,12.4
CC[N+](C)(CC)CCCCOc1ccc2c(c1)C(=O)c1cc(OCCCC[N+](C)(CC)CC)ccc1-2,29.1µM*,?,-9.0%,-3.2%,0.0
C[C@H](CCC(=O)O)[C@H]1CC[C@H]2[C@@H]3[C@H](O)C[C@@H]4C[C@H](O)CC[C@]4(C)[C@H]3CC[C@]12C,?,?,7.5%,25.7%,29.2
CC(C)c1ccc(N2C(=O)NC(=O)/C(=C/C=C/c3ccco3)C2=O)cc1,4.61µM*,5.17µM*,?,21.3%,?
CN(C)[C@H](Cc1ccccc1)c1ccccc1,-13.5%,-2.4%,/,/,/
CCc1ccc(N2C(=O)NC(=O)/C(=C\C=C\c3ccco3)C2=O)cc1,3.26µM*,3.66µM*,-12.3%,0.0%,-96.0*
Oc1ccc2c3c1OC1c4oc5ccccc5c4C[C@@]4(O)[C@@H](C2)N(CC2CC2)CC[C@]314 (some centres not stated),?,-25.3%,?,?,-50.1*
Cc1ccc2c(Cl)cc(Cl)c(OCC(=O)N(C(C)C)C(C)C)c2n1,18.4µM*,16.4µM*,-10.6%,-18.2%,0.0
O=C1/C(=C/c2ccccc2)C[C@@]2(O)[C@H]3Cc4ccc(O)c5c4[C@@]2(CCN3CC2CC2)C1O5 (some centres not stated),2.59µM*,3.26µM*,3.66µM*,1.64µM*,-108.3*
COC(=O)C1=C(c2ccc(C(C)=O)cc2)C[C@@H]2CC[C@H]1N2C(=O)N1CCOCC1,?,-22.4%,0.0%,0.0%,12.8
Cc1ccccc1CCNCc1ccc(Br)cc1,?,?,?,?,-64.6*
Cc1cccc(C2=NCC(=O)N(CC(=O)NCc3ccco3)c3sc4c(c32)CCCC4)c1,?,?,?,?,-25.1
Cc1cccc(Oc2nc3c(C)cccn3c(=O)c2/C=C(\C#N)c2nc3ccccc3s2)c1,18.4µM*,?,/,/,/
CC(Cc1ccccc1)NC(=O)C(c1ccc(N)cc1)c1ccc(N)cc1 (configuration not stated),?,11.6µM*,2.8%,22.8%,0.0
Cc1ccc(O)c(CN2CCN(c3ccccc3)CC2)c1,-14.3%,-3.2%,0.7%,9.1%,-16.9
CC(=O)O[C@H]1CC[C@H]2[C@@H]3CCC4=CC(=O)CCC4=C3C=C[C@]12C,-105.0%,?,/,/,/
Cc1cc(C)cc(Oc2nc3ccccn3c(=O)c2/C=C(\C#N)c2nc3ccccc3s2)c1,9.2µM*,?,/,/,/
COc1ccc(CCNC(=O)CCn2c(=O)c3ccccc3n(Cc3ccc(Cl)cc3)c2=O)cc1OC,6.51µM*,18.4µM*,/,/,/
C=CCn1c(O)c(C=NC2CCN(Cc3ccccc3)CC2)c(=O)[nH]c1=O,-20.5%,-7.4%,11.4%,?,0.0
COC(=O)C1=C(c2ccccc2)C[C@@H]2CC[C@H]1N2C(=O)NCC1CC1,?,?,8.2%,2.7%,34.4
CCn1c(C)c(C(=O)O)c2cc(OC)ccc21,0.7%,-7.7%,10.4%,7.8%,38.0
COc1ccc2c(c1)[C@@]13CCCCC1[C@@H](C2)N(C)CC3 (some centres not stated),16.4µM*,-124.6%,/,/,/
N=C1c2ccccc2CN1c1ccc(F)c([N+](=O)[O-])c1,?,?,-3.7%,-15.2%,-99.3*
CC12C=CC(=O)CC1CCC1C2CCC2(C)C(O)C(O)CC12 (configuration not stated),?,?,-23.1%,-0.4%,-26.6
Cc1c(C(=O)NCc2nccs2)cnn1-c1ncc2c(n1)-c1ccccc1CC2,20.6µM*,9.2µM*,/,/,/
COc1cc(OC)c(OC)cc1CNCCc1ccc(F)cc1,11.6µM*,?,-2.9%,-4.1%,-11.9
